From article PMC7862700, “An all-to-all approach to the identification of sequence-specific readers for epigenetic DNA modifications on cytosine” come the findings set out here.

Common to all, as to test: DAPPL (digital affinity profiling via proximity ligation, sequencing); 10 mM Tris-HCl pH 7.5, 50 mM NaCl, 1 mM DTT, 4% glycerol, room temperature, 30 min; GST-TFs on glutathione beads, 16-mer random dsDNA library, 0.1% formaldehyde crosslink after washing; high values mean tight binding
The target in experiment [1] is T1, FLI1 (Homo sapiens, UniProt Q01543 1-452).
T1 sequence: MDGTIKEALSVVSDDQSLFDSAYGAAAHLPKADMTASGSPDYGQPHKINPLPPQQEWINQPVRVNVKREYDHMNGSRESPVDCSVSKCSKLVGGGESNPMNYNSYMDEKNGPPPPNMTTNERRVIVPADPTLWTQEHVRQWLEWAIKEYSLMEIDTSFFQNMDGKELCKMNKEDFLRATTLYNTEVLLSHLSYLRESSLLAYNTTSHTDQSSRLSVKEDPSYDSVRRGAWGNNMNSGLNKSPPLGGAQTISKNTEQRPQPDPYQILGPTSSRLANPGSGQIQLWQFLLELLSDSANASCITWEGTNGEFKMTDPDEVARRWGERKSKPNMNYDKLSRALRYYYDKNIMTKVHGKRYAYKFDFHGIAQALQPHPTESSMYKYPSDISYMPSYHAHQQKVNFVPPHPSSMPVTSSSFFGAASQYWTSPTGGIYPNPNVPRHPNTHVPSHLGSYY
The settings on record: protein: recombinant; tags: N-terminal GST; dsDNA, one strand shown. The procedure, abridged: (§1)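 Pools were built from human transcription factors expressed in yeast as GST fusions, captured on glutathione beads and DNA-barcoded, along with a tag-only sample. Incubation with 200 nmole of a 16-mer random double-stranded DNA library lasted 30 min at room temperature in Tris/NaCl/DTT/glycerol buffer, and was followed by washing, 0.1% formaldehyde crosslinking, proximity ligation, PCR amplification and Illumina NextSeq500 sequencing. Binding signal is the quotient of each hexamer's read frequency for a factor and its frequency for the tag-only sample.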

For experiment [2], the target named is T2, ELK1 (Homo sapiens, UniProt P19419 1-428).
T2 sequence: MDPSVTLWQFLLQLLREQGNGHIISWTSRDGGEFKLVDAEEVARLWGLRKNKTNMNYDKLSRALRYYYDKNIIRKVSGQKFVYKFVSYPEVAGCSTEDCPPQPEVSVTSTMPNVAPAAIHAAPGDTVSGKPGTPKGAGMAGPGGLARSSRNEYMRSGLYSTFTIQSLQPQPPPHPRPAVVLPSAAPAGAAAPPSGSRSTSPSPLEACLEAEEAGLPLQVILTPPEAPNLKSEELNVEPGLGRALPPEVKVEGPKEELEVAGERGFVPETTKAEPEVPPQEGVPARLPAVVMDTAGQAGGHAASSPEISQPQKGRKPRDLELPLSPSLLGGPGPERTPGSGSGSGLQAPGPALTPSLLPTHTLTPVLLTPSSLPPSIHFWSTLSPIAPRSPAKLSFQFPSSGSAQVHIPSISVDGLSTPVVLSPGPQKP
The conditions noted are these: protein: recombinant; tags: N-terminal GST; dsDNA, one strand shown. The procedure, abridged: as §1

Experiment [3] addresses T3, GABPA (Homo sapiens, UniProt Q06546 1-454).
T3 sequence: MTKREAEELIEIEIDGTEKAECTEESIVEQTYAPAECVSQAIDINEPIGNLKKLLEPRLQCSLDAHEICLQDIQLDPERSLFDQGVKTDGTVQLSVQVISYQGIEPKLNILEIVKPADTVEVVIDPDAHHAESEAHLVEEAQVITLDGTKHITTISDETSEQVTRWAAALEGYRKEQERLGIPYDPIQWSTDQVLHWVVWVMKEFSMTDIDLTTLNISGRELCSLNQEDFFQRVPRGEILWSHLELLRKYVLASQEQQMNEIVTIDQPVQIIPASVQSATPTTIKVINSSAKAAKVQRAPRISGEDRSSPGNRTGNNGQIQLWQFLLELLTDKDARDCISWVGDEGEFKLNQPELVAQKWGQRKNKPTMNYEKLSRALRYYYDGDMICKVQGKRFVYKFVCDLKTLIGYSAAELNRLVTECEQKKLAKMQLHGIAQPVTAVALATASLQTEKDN
The settings on record: protein: recombinant; tags: N-terminal GST; dsDNA, one strand shown. The essentials: as §1

Experiment [4] concerns the target T4, ERG (Homo sapiens, UniProt P11308 1-479).
T4 sequence: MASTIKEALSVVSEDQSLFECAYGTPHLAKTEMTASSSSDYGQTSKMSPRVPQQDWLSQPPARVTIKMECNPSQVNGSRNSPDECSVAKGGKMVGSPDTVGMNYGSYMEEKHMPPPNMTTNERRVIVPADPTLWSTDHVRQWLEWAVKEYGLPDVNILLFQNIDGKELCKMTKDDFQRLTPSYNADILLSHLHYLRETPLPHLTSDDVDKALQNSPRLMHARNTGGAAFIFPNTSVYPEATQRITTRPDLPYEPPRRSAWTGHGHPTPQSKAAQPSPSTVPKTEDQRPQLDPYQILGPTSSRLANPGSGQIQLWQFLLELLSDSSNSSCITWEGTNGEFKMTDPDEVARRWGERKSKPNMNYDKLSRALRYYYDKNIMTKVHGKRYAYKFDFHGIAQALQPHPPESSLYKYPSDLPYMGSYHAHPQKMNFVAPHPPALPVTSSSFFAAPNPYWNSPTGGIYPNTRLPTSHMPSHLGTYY
The conditions noted are these: protein: recombinant; tags: N-terminal GST; dsDNA, one strand shown. The procedure, abridged:
as §1

Experiment [5] deals with ELF1 (Homo sapiens, UniProt P32519 1-619). The settings on record: protein: recombinant; tags: N-terminal GST; dsDNA, one strand shown. The procedure, abridged: as §1
Sequence of ELF1 (P32519 whole entry): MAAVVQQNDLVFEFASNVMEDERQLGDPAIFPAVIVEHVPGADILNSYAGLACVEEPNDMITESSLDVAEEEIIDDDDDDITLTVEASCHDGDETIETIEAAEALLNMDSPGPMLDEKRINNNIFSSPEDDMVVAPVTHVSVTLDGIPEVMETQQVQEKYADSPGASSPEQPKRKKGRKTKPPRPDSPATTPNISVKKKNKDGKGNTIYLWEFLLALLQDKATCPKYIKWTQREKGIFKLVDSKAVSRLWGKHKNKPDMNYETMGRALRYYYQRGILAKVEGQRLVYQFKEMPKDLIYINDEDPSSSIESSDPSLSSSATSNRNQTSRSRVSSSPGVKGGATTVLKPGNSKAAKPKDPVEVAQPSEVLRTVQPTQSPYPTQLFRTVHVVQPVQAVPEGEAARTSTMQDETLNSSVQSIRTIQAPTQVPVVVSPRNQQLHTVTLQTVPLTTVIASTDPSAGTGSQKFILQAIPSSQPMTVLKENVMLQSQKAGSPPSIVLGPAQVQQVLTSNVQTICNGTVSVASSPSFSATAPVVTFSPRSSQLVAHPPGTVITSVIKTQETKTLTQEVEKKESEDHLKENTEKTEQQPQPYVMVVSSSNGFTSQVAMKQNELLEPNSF
Experiment [6] has as its target T5, EHF (Homo sapiens, UniProt Q9NZC4 1-300).
T5 sequence: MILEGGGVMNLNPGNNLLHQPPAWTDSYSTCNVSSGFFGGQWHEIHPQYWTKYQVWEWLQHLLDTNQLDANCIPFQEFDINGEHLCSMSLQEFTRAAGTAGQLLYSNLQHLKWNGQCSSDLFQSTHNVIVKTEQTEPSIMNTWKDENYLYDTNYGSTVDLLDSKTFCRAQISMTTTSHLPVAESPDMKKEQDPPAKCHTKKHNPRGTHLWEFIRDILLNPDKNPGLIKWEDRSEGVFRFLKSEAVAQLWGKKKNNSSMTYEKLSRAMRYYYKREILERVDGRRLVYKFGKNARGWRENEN
The settings on record: protein: recombinant; tags: N-terminal GST; dsDNA, one strand shown. The essentials:
as §1

Experiment [7] deals with SPI1 (Homo sapiens, UniProt P17947 1-270). The settings on record: protein: recombinant; tags: N-terminal GST; dsDNA, one strand shown. The procedure, abridged:
as §1

In experiment [8] the target is SPIB (Homo sapiens, UniProt Q01892 1-262). The conditions noted are these: protein: recombinant; tags: N-terminal GST; dsDNA, one strand shown. The procedure, abridged: as §1
Sequence of SPIB (Q01892 whole entry): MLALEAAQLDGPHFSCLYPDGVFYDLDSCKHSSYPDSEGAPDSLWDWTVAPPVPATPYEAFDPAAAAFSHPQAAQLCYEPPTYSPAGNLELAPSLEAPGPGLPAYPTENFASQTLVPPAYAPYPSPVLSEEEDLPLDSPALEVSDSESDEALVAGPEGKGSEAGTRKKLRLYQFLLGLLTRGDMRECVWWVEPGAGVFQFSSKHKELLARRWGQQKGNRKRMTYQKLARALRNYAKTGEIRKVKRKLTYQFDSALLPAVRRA
In experiment [9] the target is T6, ELK3 (Homo sapiens, UniProt P41970 1-407).
T6 sequence: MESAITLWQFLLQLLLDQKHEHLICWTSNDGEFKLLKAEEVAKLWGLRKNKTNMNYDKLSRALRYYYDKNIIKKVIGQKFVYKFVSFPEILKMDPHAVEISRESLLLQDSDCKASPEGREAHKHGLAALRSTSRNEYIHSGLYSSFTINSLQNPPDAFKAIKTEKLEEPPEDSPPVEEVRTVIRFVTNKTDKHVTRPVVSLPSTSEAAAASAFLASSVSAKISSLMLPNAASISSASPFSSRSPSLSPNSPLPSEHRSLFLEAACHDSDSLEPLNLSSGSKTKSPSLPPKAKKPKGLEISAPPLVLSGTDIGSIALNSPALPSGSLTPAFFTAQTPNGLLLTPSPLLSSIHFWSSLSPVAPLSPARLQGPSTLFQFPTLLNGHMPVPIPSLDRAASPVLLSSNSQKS
The settings on record: protein: recombinant; tags: N-terminal GST; dsDNA, one strand shown. The essentials: as §1

Experiment [10] concerns the target T7, FEV (Homo sapiens, UniProt Q99581 1-238).
T7 sequence: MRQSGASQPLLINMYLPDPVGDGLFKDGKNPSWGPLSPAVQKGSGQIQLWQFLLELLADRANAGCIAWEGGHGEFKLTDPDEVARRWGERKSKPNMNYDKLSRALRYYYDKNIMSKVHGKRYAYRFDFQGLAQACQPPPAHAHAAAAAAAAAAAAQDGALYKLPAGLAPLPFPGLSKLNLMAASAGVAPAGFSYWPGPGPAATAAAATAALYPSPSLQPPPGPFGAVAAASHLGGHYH
The conditions noted are these: protein: recombinant; tags: N-terminal GST; dsDNA, one strand shown. The essentials:
as §1

Experiment [11] addresses ETV5 (Homo sapiens, UniProt P41161 1-510). The settings on record: protein: recombinant; tags: N-terminal GST; dsDNA, one strand shown. The essentials: as §1
Experiment [12] addresses HSF1 (Homo sapiens, UniProt Q00613 1-529). The conditions noted are these: protein: recombinant; tags: N-terminal GST; chain copies: 3; dsDNA, one strand shown. The essentials: as §1
For experiment [13], the target named is T8, SPIC (Homo sapiens, UniProt Q8N5J4 1-248).
T8 sequence: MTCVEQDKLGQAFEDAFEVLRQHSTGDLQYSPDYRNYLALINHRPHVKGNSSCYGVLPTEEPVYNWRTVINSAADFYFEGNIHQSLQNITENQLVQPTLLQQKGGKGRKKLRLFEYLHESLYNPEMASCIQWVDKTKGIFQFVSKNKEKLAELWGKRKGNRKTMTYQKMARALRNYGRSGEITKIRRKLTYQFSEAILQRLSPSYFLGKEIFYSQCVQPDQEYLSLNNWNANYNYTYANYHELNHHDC
The settings on record: protein: recombinant; tags: N-terminal GST; dsDNA, one strand shown. The essentials: as §1

The target of experiment [14] is ELF4 (Homo sapiens, UniProt Q99607 1-663). The settings on record: protein: recombinant; tags: N-terminal GST; dsDNA, one strand shown. The procedure, abridged: as §1
Sequence of ELF4 (Q99607 whole entry): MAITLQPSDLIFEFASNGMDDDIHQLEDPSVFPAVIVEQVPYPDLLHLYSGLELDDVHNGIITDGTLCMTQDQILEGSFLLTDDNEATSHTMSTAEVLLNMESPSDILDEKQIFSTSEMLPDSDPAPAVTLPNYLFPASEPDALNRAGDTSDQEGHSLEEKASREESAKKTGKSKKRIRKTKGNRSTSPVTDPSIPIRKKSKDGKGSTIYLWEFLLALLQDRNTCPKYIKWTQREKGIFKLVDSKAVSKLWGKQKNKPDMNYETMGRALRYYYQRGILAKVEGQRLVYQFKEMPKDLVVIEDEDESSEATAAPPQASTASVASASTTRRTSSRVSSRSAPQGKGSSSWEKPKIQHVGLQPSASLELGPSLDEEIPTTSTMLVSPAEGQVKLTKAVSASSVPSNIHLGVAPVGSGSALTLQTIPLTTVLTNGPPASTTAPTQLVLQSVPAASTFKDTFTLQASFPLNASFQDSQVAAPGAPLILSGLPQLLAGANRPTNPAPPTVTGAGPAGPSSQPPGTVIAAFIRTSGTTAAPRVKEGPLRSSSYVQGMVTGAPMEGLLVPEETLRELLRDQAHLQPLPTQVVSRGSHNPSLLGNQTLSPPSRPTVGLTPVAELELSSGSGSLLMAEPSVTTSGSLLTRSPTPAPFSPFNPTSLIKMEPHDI
The target of experiment [15] is T9, ELK4 (Homo sapiens, UniProt P28324-2 1-405).
T9 sequence: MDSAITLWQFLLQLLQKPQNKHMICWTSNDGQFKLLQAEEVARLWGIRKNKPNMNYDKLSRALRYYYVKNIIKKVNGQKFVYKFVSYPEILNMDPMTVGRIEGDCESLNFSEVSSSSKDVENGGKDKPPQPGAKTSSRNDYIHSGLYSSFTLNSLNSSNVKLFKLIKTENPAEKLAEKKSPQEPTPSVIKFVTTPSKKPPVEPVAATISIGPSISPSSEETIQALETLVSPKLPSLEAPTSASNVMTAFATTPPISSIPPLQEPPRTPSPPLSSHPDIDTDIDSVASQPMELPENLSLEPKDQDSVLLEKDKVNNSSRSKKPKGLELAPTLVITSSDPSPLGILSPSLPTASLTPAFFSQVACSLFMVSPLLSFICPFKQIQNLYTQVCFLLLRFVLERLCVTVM
The conditions noted are these: protein: recombinant; tags: N-terminal GST; dsDNA, one strand shown. The essentials: as §1

The target of experiment [16] is T10, ETV2 (Homo sapiens, UniProt O00321 1-342).
T10 sequence: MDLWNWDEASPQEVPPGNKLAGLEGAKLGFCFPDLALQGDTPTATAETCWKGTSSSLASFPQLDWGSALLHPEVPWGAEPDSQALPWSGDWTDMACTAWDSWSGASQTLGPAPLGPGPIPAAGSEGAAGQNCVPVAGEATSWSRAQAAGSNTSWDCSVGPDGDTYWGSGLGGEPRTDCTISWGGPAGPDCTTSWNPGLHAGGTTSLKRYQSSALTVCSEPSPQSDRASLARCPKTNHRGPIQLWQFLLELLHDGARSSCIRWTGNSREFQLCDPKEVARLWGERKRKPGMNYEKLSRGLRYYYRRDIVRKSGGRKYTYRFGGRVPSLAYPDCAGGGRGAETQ
The settings on record: protein: recombinant; tags: N-terminal GST; dsDNA, one strand shown. The procedure, abridged: as §1

Experiment [17] deals with T11, ELF3 (Homo sapiens, UniProt P78545 1-371).
T11 sequence: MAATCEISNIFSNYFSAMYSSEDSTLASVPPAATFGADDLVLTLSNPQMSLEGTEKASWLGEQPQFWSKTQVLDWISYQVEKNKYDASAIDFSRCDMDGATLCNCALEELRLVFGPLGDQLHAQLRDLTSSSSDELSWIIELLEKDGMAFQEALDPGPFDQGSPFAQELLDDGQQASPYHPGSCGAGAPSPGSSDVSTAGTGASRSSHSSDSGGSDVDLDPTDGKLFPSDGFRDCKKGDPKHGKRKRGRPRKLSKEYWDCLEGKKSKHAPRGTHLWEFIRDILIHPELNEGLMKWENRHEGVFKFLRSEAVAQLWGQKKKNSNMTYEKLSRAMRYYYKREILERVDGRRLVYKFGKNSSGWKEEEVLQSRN
The conditions noted are these: protein: recombinant; tags: N-terminal GST; dsDNA, one strand shown. The essentials: as §1

The target of experiment [18] is CRX (Homo sapiens, UniProt O43186 1-299). The settings on record: protein: recombinant; tags: N-terminal GST; dsDNA, one strand shown. The essentials: as §1
Sequence of CRX (O43186 whole entry): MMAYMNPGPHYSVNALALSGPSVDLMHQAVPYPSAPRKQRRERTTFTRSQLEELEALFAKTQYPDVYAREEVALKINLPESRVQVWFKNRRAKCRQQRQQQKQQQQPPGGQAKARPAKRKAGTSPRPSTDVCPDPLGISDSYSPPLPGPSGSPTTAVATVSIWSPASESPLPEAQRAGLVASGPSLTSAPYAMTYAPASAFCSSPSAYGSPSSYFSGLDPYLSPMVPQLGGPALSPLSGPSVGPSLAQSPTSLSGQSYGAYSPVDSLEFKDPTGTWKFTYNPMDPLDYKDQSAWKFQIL
Experiment [19] has as its target ETV1 (Homo sapiens, UniProt P50549 1-477). The settings on record: protein: recombinant; tags: N-terminal GST; dsDNA, one strand shown. The procedure, abridged:
as §1

Sequence of HSF1 (Q00613 whole entry): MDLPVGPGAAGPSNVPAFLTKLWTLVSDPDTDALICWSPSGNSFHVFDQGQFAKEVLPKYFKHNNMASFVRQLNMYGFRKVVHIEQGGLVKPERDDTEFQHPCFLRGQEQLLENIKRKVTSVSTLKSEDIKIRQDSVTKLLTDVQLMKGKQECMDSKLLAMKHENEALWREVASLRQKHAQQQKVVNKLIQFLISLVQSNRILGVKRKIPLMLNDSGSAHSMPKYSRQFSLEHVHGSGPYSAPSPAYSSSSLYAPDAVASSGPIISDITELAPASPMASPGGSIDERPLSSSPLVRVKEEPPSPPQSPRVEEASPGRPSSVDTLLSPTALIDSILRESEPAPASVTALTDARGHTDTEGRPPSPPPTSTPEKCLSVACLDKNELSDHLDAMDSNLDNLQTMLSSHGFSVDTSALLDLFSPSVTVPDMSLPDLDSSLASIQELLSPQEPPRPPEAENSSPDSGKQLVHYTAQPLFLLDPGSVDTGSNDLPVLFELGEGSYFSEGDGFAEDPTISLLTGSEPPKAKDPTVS
Sequence of ETV5 (P41161 whole entry): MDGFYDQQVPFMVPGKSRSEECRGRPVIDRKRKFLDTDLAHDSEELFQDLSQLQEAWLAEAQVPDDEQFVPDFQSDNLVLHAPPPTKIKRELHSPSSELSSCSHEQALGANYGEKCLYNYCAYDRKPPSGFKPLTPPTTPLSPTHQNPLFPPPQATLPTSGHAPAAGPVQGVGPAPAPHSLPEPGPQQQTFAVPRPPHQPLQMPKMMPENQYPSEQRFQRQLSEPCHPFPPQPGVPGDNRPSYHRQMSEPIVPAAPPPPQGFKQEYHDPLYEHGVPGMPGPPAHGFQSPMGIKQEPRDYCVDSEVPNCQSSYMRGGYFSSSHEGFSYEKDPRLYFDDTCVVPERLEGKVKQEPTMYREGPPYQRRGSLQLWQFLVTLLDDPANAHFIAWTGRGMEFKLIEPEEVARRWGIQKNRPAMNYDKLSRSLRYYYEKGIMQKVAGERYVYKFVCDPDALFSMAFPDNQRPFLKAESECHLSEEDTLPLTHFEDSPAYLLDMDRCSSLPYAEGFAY
Sequence of ETV1 (P50549 whole entry): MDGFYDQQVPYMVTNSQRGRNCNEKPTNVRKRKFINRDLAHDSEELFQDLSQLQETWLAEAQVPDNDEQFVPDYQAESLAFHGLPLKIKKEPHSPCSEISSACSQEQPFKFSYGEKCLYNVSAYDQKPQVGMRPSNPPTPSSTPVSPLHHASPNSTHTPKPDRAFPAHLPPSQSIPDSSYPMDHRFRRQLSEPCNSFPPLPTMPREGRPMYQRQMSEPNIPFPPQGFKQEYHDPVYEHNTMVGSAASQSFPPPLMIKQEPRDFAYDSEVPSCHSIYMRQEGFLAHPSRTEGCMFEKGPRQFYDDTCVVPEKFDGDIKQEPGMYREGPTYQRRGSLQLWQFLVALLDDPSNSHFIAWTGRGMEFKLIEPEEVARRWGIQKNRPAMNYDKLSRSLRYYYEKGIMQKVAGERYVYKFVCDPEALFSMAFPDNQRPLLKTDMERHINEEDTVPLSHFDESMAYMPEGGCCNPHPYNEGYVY

For TACTGC, the binding signal in experiment [1] was 1.22 fold enrichment (6-mer frequency, TF over GST control); in experiment [2], 1.22 fold enrichment (6-mer frequency, TF over GST control); in experiment [3] it was 1.17 fold enrichment (6-mer frequency, TF over GST control); in experiment [4], 1.25 fold enrichment (6-mer frequency, TF over GST control); in experiment [5], 1.24 fold enrichment (6-mer frequency, TF over GST control); in experiment [6], 1.3 fold enrichment (6-mer frequency, TF over GST control). The binding signal in [7] was 1.24 fold enrichment (6-mer frequency, TF over GST control); in [8] it was 1.13 fold enrichment (6-mer frequency, TF over GST control); in experiment [9], 1.1 fold enrichment (6-mer frequency, TF over GST control); in [10], 1.24 fold enrichment (6-mer frequency, TF over GST control); in experiment [11] it was 1.32 fold enrichment (6-mer frequency, TF over GST control); in experiment [12] it was 1.1 fold enrichment (6-mer frequency, TF over GST control). For the same sequence, the binding signal in experiment [13] is 1.29 fold enrichment (6-mer frequency, TF over GST control); in [14], 1.22 fold enrichment (6-mer frequency, TF over GST control); in [15], 1.17 fold enrichment (6-mer frequency, TF over GST control); in experiment [16], 1.09 fold enrichment (6-mer frequency, TF over GST control); in [17], 1.34 fold enrichment (6-mer frequency, TF over GST control); in experiment [18], 1.17 fold enrichment (6-mer frequency, TF over GST control). Moreover, the binding signal in experiment [19] was 1.08 fold enrichment (6-mer frequency, TF over GST control).
